Beta cell apopt = blocks beta cell apoptosis; protection from apoptosis, % (test concentration not listed); INS-1E cytokine-induced death, ATP luminescence, 48 h; percent of positive-control rescue, neutral wells zero; hit rate 0.8% among 300,000;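 active = Every replicate reaches about 75%, or at least half do and their mean reaches it too, limit read from the data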;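 note: 0% = cytokine-treated negative control wells and 100% = positive control rescue; higher means more ATP so stronger rescue from cytokine killing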
PP5 inh = inhibitors of human protein phosphatase 5 (PP5) | inhibition, % at 6.7 µM | P53041 | hit rate 0.18% among 320,000 | purified PP5c, OMFP substrate fluorescence;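 active = inhibition above the campaign's mean inhibition across all tested compounds plus 3 SD, cut at about 9.5% in these data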;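 note: 0% = DMSO only and 100% = 100 µM cantharidin control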
PP1 counter = blocks human PP1-alpha phosphatase, a PP5 counter-screen. P62136. purified PP1alpha, OMFP fluorescence. inhibition, % at 6.7 µM. hit rate 0.9% among 320,000. AID 2235;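 active = inhibition above the mean inhibition of all tested compounds plus 3 SD, computed separately for each screening campaign, cut at about 15% in these data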
Target sequence (P62136 whole entry, looked up): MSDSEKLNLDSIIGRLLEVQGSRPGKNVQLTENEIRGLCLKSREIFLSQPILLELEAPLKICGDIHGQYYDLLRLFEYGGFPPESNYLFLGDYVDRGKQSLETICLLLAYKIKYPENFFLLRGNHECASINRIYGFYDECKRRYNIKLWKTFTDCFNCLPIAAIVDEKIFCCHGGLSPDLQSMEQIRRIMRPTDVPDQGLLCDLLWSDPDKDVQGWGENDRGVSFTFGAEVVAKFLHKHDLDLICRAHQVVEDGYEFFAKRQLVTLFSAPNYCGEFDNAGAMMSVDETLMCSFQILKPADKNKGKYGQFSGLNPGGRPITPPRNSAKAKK
Mdm2-MdmX inh = inhibitors of human Mdm2/MdmX interaction | SaOS-2 split-luciferase Mdm2/MdmX complementation, luminescence | inhibition, % at 8 µM | O15151+Q00987 | hit rate 3% among 330,000;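 active = inhibition of at least 50% at 8 µM in the primary screen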
CSC inhib = blocks cancer stem cells; cancer stem cell-like cells viability, luminescence; inhibition, % at 7.5 µM; hit rate 1.1% among 300,000; in the data active = inhibition above about 75%; tested in HMLE shEcad cells
Calb FLC = affects C. albicans growth with fluconazole | C. albicans CaCi-2 (fluconazole-resistant clinical isolate) + fluconazole, Alamar Blue growth, 48 h | growth inhibition, % (test concentration not listed) | hit rate 0.57% among 300,000 | AID 1979;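 active = growth inhibition above about 58% in most replicates, limit read from the data, passing the limit was not always enough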;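 note: all wells also contain fluconazole at 8 µg/ml as a sub-toxic cotreatment; 0% = median of DMSO wells and 100% = median of geldanamycin control wells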
Mdm2-MdmX conf = human Mdm2/MdmX binding inhibition, confirmed; shares compounds with Mdm2-MdmX inh; luminescent assay; inhibition, % at 8 µM; hit rate 55% among 10,000; in the data active = inhibition above about 40%
Full FLuc ctr = full-length luciferase inhibition in Mdm2/MdmX counter-screen; shares compounds with Mdm2-MdmX inh; SaOS-2 full-length luciferase counterscreen, luminescence; inhibition, % at 8 µM; hit rate 77% among 6,200; AID 504607;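 active = mean inhibition at 8 µM reaching about 37%, which flags the compound as non-specific, limit read from the data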;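 note: p53-null SaOS-2 cells with luciferase driven by a doxycycline-inducible promoter; compound on cells about two nights before reading with doxycycline added after day one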
Active calls of the source: *; u = inconclusive; x = no result shown. Hits are enriched below; roughly 4.9% of the tested compounds scored in any of these assays.

SMILES	Beta cell apopt	PP5 inh	PP1 counter	Mdm2-MdmX inh	CSC inhib	Calb FLC	Mdm2-MdmX conf	others
O=c1c2ccccc2sc2ccc(C#CC3(O)CCCCC3)cc12	6	4	2	94*	-6	18	94*	Full FLuc ctr=25
CC(C)(C)OC(=O)C[C@@H]1C/C=C\C[C@H](CC(=O)N[C@H](CO)Cc2ccccc2)C(=O)N2CCC[C@H]2COC1=O	-6	x	x	-4	x	x	x
CC(Nc1nc(N2CCCCC2)nc2ccccc12)c1ccccc1 (stereo not drawn)	26	1	-4	54*	x	39	47*	Full FLuc ctr=73*
FC(F)(F)c1ccc(CN2C[C@@H]3C(c4ccc(C(F)(F)F)cc4)C4(c5cccnc5)CC3(C4)[C@H]2c2ccccc2)cc1 (stereo partly drawn)	109*	2	1	65*	42	9	12
CCN(CC)CCNC(=O)c1ccc(NC(=O)c2cccc(S(=O)(=O)N3CCc4ccccc43)c2)cc1	x	x	x	76*	x	x	44*	Full FLuc ctr=67*
CC(C)CC1CC(C)(c2csc(NNC(=O)c3ccccc3)n2)OC1=O (stereo not drawn)	4	-1	-3	22	-12	-14	x
COc1ccc(/C=C/C(=O)c2oc3ccc(F)cc3c2C)cc1	1	-1	-3	-12	-1	5	x
Cc1ccc(C)c(Cn2c3ccccc3c3cnn(CC(=O)NCCCN4CCCCC4)c(=O)c32)c1	8	2	-1	92*	-13	9	48*	Full FLuc ctr=48*
Cc1nc(Nc2ccc(Cl)c(Cl)c2)sc1C(=O)Nc1ccccc1	86*	4	3	52*	88*	9	6
COCCN(C(=S)Nc1cccc(C)c1)C(C)c1cccnc1 (stereo not drawn)	-2	-3	2	14	-10	-5	x
C[C@H](NC(=O)c1[nH]cnc1C(=O)Nc1ccc(Cl)cc1)C(=O)OC(C)(C)C	1	0	-1	50*	-24	30	30
CC(=O)N1c2ccccc2C2(O)N=C(C)SC12 (stereo not drawn)	-3	3	0	-10	-8	x	x
Cn1c(=O)n(C)c2cc(NC(=O)CCl)ccc21	-21	3	1	69*	-6	24	67*	Full FLuc ctr=46*
CCOC(=O)N1CCN(C(=O)CCS(=O)(=O)c2ccc3c(c2)CC(C)N3C(=O)CC)CC1 (stereo not drawn)	-8	-1	-3	0	-10	5	x
CCC(C)C(NC(=O)C(C)NC(=O)CNC(=O)OC(C)(C)C)C(N)=O (stereo not drawn)	2	1	-5	11	-1	-18	x
COc1ccccc1C(=O)NNC(=O)CCCN1C(=O)/C(=C/c2cccs2)SC1=S	-8	0	-4	72*	13	-9	77*	Full FLuc ctr=63*
CCN(C(=O)CSc1nnc(Nc2ccccc2)s1)C1CCS(=O)(=O)C1 (stereo not drawn)	5	1	-2	25	-10	-16	x
CC(C)c1ccc(C2C3=C(COC3=O)Nc3cc4c(cc32)OCO4)cc1 (stereo not drawn)	33	-1	1	76*	46	-16	62*	Full FLuc ctr=94*
COc1ccc(OC)c(NC(=O)C2CCC(CNc3c(N4CCC(C)CC4)c(=O)c3=O)CC2)c1 (stereo not drawn)	x	-1	1	52*	-14	0	29
c1ccc(-c2nc(NCCCn3ccnc3)c3ccccc3n2)cc1	3	2	1	30	-2	9	x
Cc1cc(OCC(=O)Nc2nccs2)c2c(C)cc(=O)oc2c1	0	2	-6	90*	-18	2	1
COc1cc2c(-c3ccc4cc[nH]c4c3)c(-c3ccc(C#N)cc3)oc(=O)c2cc1OC	27	3	9	59*	39	x	35	Full FLuc ctr=52*
CCN(c1ccc(OC)cc1)S(=O)(=O)c1ccc(-c2cc(C)no2)s1	4	-1	-3	57*	-19	7	48*	Full FLuc ctr=59*
COc1ccccc1CCNC(=O)c1cccc(S(=O)(=O)NCc2ccccc2)c1	-2	2	0	18	-4	-21	x
O=C(N[C@@H]1C/C=C\C[C@@H](CC(=O)N(CCO)Cc2ccccc2)C(=O)NCCOC1=O)OCC1c2ccccc2-c2ccccc21	18	x	x	9	x	x	x
SMILES	Beta cell apopt	PP5 inh	PP1 counter	Mdm2-MdmX inh	CSC inhib	Calb FLC	Mdm2-MdmX conf	others
Cc1ccc(-c2nc3cccnc3o2)cc1NC(=O)COc1ccc(Cl)cc1C	64	0	-1	85*	-13	2	19
O=C(COc1ccc2ccccc2c1)NCC1CCCO1 (stereo not drawn)	-3	-3	-3	14	-13	9	x
COc1cc(C(=O)O/N=C(\N)Cc2ccc([N+](=O)[O-])cc2)cc(OC)c1OC	12	1	-3	85*	30	8	70*	Full FLuc ctr=70*
C=CCOc1ccc(C(=O)Nc2ccccc2C(=O)NCc2cccnc2)cc1	0	-1	0	58*	-3	6	55*	Full FLuc ctr=61*
CCS(=O)(=O)c1ccc(C(=O)NC2CC2)c(Cl)c1Cl	6	-1	-1	21	-4	-4	x
Cc1nn2c(nc(N3CCCCC3)c3ccccc32)c1C=O	-4	0	2	9	6	33	x
CCc1ccc(-c2nc(CN3CCC(C(=O)N4CCN(c5ccccc5)CC4)CC3)c(C)o2)cc1	12	5	3	53*	13	u	40*	Full FLuc ctr=86*
COc1cc(C(=O)/C=C/c2cccnc2)ccc1O	x	-7	-6	51*	28	61	18
Oc1ccccc1N=Cc1ccc[nH]1	-16	2	0	2	11	-1	x
COc1ccc(NC(=O)c2cc([N+](=O)[O-])ccc2O)cc1	57	-1	-1	81*	82*	83*	76*	Full FLuc ctr=53*
Cc1ccc(C)c(OCc2cc(C(=O)NC3CCN(Cc4ccccc4)CC3)no2)c1	14	2	7	53*	12	7	16
COc1ccc(NC(=O)CSc2nc3ccc(Nc4nc(N5CCOCC5)nc(N5CCOCC5)n4)cc3s2)cc1	x	0	-2	85*	39	3	49*	Full FLuc ctr=37*
Nc1ccccc1C(=O)NNC1=C(C(=O)C(F)(F)F)CCC1	-13	4	-3	53*	19	-21	49*	Full FLuc ctr=148*
C=CCNC(=S)N/N=C/c1ccc(-c2ccc(Cl)cc2Cl)o1	22	-1	4	7	39	21	x
O=[N+]([O-])c1cccc(CP(=O)(c2ccccc2)c2ccccc2)c1	-3	3	5	-4	-2	x	x
CCOc1ccc(N2C(=O)S/C(=C\c3ccc(O)c(OC)c3)C2=O)cc1	-8	1	-1	5	57	-15	x
O=C(Cn1ccc(NC(=O)OCc2ccccc2)nc1=O)NCc1ccc2[nH]ccc2c1	1	-1	-1	18	4	x	x
COc1ccc(NC(=O)/C(C#N)=C\C=C\c2ccco2)cc1	-1	2	2	51*	u	-11	53*	Full FLuc ctr=58*
CCOC(=O)N(Cc1ccccc1)Cc1ccc(C(=O)N[C@@H](Cc2ccccc2)C(=O)O)cc1	-5	0	-3	-1	-12	-4	x
O=C(O)c1ccc(/C=N/Nc2ccc(F)cc2F)cc1	-6	2	-7	-140	16	u	x

Bioassay records: PubChem BioAssay, several laboratories
